Compound activity (PubChem BioAssay)
ClpP mod – qHTS Assay for Activators of ClpP; ATP-dependent Clp protease proteolytic subunit (Bacillus subtilis (strain 168)), P80244; purified B. subtilis ClpP, FRET peptide cleavage, 20 min; Potency, µM (top dose mostly 57.5 µM); 340,000 compounds, 1.9% hits; active = well fitted falling curve with a large enough effect; inconclusive = small, poorly fitted or top-dose-only effect; inactive = no such curve, though single readings can be large or run the other way; note: the source files actives as falling curves though it sought activators and does not explain the sign; nearly all actives have a fitted effect of over 65% in size
Target sequence (P80244 whole entry, looked up): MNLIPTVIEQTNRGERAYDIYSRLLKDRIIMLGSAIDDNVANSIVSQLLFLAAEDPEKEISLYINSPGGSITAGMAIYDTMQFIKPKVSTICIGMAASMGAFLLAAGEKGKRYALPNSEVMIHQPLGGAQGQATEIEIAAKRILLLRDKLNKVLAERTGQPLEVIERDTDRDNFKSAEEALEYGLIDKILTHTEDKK
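Buffer: 100 mM Tris/HCl pH8, 100 mM KCl, 0.05% low protease BSA, 2.5% glycerol, 0.01% Tween-20. ClpP 10 microg/mL final; 20 min RT; delta FRET normalized to ADEP and DMSO controls.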
TDP43 rescue – rescues yeast growth from TDP-43 toxicity | TDP-43 expressing yeast growth rescue, BacTiter-Glo, 24 h | Potency, µM (series often up to 46.1 µM), actives largely listed as activators | 410,000 compounds, 1.8% hits; note: nearly all actives have a fitted effect of over 50% in size
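In this qHTS, compounds that restore growth of yeast expressing TDP-43 appear as activators. Cells (OD600=0.02, galactose medium, raffinose-pregrown) are incubated with compound 24 hr at 30 deg C and growth is quantified by BacTiter-Glo.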
aSyn yeast inh – rescues yeast growth from alpha-synuclein toxicity; 370,000 compounds, 0.14% hits; Potency, µM (series often up to 46.1 µM), usual class: activators; Yeast expressing alpha-synuclein, growth rescue, BacTiter-Glo, 24 h; note: nearly all actives have a fitted effect of over 65% in size
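Readout is rescue of growth in alpha-synuclein-expressing yeast, so inhibitors of toxicity appear as activators. Growth after 24 hr at 30 deg C in galactose medium is quantified by luminescence.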
Abeta yeast res – restores growth of yeast expressing A-beta42 peptide; yeast expressing A-beta42, growth rescue, OD600, 48 h; response scale: 0% DMSO, 100% iron-clioquinol control; Potency, µM (highest dose often 46.1 µM), usual class: activators; 410,000 compounds, 0.063% hits; note: nearly all actives have a fitted effect of over 55% in size
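Yeast growth medium received pinned compounds, then yeast cells expressing toxic A-beta were added; plates incubated at 30 C for 48 hr. Growth read as absorbance at 600 nm, normalized to DMSO and equimolar FeCl3 plus clioquinol controls.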
Mm-Cpn inhibitor – inhibitors of Methanococcus maripaludis chaperonin TRiC (MmCpn); 330,000 compounds, 0.031% hits; Potency, µM (series often up to 76.9 µM), usual class: inhibitors; purified Mm-Cpn ATPase, ADP Transcreener TR-FRET; note: nearly all actives have a fitted effect of over 80% in size
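Eu-cryptate anti-ADP/ADP-d2 competition gives a ratio inversely related to ADP. Enzyme at 25 nM was pre-exposed to compound for 10 min, then given 10 uM ATP for 30 min, 37°C throughout.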
FUS yeast rescue – suppressors of FUS proteinopathy in yeast; 390,000 compounds, 0.24% hits; S. cerevisiae FUS-expressing, growth rescue, OD600, 24 h; Potency, µM (highest dose often 76.6 µM), most hits filed as activators; AID 1347120; note: nearly all actives have a fitted effect of over 55% in size
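Yeast FUS proteinopathy model; galactose-induced FUS (2%), starting OD 0.005. Cpds in dilution series, 24hr, 30C, 99% humidity. Abs 600 nm growth. Pos ctrl CP55940 (top 92uM final); neg ctrl DMSO.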
A number is an active result; [ ] = remark or other dose. Shown are actives, neighbours in structure and some others; about 3.6% of the full set was active somewhere. Unless noted, calls come from the whole dose curve; as a rule, active = well fitted curve in the direction sought with a large enough effect; inconclusive = small, poorly fitted or top-dose-only effect, or another doubt; inactive = no such curve, though single readings can be large; an effect the other way counts as inactive or inconclusive.

For Cc1ccc(S(=O)(=O)Nc2ccccc2C(=O)Nc2nc(-c3ccc(F)cc3)cs2)cc1 the results were ClpP mod 16µM, TDP43 rescue inactive, aSyn yeast inh inactive, Abeta yeast res inactive and Mm-Cpn inhibitor inactive.
Screening Cc1ccc2[nH]c(=O)c(CN(CCc3ccccc3)Cc3nnnn3CC3CCCO3)cc2c1 (stereo not given) returned ClpP mod inactive, TDP43 rescue inactive, aSyn yeast inh inactive, Abeta yeast res inactive, Mm-Cpn inhibitor inactive and FUS yeast rescue inconclusive.
CC(C)n1nnnc1C1(C)CCCCC(=O)N1Cc1cccc(C(F)(F)F)c1 (stereo not given) was read as FUS yeast rescue inactive.
Screening O=C(Nc1cccc(-c2nc3cccnc3s2)c1)c1ccco1 returned ClpP mod inconclusive, TDP43 rescue 10µM, aSyn yeast inh inactive, Abeta yeast res inactive, Mm-Cpn inhibitor inactive and FUS yeast rescue inactive.
Nc1nonc1-n1nnc(C(=O)N/N=C/c2ccc3c(c2)OCO3)c1-c1ccccc1 was read as TDP43 rescue inactive, aSyn yeast inh inactive, Abeta yeast res inactive, Mm-Cpn inhibitor inactive and FUS yeast rescue inactive.
Screening COc1cccc(C2=CC(c3ccccc3F)n3ncc(C(=O)Nc4ccc(F)cc4)c3N2)c1 (stereo not given) returned ClpP mod inactive, TDP43 rescue 22.4µM, Abeta yeast res inactive and FUS yeast rescue inactive.
For Cc1ccc(Nc2ncccc2C(=O)NCc2cccs2)c(C)c1 the results were ClpP mod inactive, TDP43 rescue 11µM, Abeta yeast res inactive, Mm-Cpn inhibitor inactive and FUS yeast rescue inactive.
`Cc1cc2ccccc2n1CCNC(=O)c1ccc(S(=O)(=O)N2CCCCC2)cc1` gave ClpP mod inactive, TDP43 rescue inactive, aSyn yeast inh inactive, Abeta yeast res inactive, Mm-Cpn inhibitor 14µM and FUS yeast rescue inconclusive.
CCc1ccc(CN(C)C(=O)CCc2nc3ccccc3n(-c3ccc(OC)cc3)c2=O)cc1 was read as ClpP mod inactive, TDP43 rescue 18µM, aSyn yeast inh inactive, Abeta yeast res inactive, Mm-Cpn inhibitor inactive and FUS yeast rescue inconclusive.
`CC1=NN(/C(=N\c2nnc(C)s2)Nc2ccc(C)cc2)[C@H](c2ccc(C)cc2)S1` gave ClpP mod inactive, TDP43 rescue 13µM, aSyn yeast inh inactive, Abeta yeast res inactive, Mm-Cpn inhibitor inactive and FUS yeast rescue inactive.
`N#Cc1c(C(F)(F)F)cc(-c2ccccc2Cl)[nH]c1=O` gave ClpP mod 3.55µM, TDP43 rescue inactive, aSyn yeast inh inactive, Abeta yeast res inactive, Mm-Cpn inhibitor inactive and FUS yeast rescue inactive.
`COc1ccccc1CNC(=O)CSCc1cnn(-c2ccccc2)c1-n1cccc1` gave ClpP mod inactive, TDP43 rescue 18µM, aSyn yeast inh inactive, Abeta yeast res inactive, Mm-Cpn inhibitor inactive and FUS yeast rescue inactive.
Screening COC(=O)c1c(-c2ccc(S(C)(=O)=O)cc2)sc2cc(OC)ccc12 returned ClpP mod inactive, TDP43 rescue inactive, aSyn yeast inh inactive, Abeta yeast res inactive, Mm-Cpn inhibitor 35µM and FUS yeast rescue inactive.
NC(=O)N/N=C/C=C/c1ccccc1 was read as ClpP mod inactive, TDP43 rescue 3.98µM, aSyn yeast inh inactive, Abeta yeast res inactive, Mm-Cpn inhibitor inactive and FUS yeast rescue inactive.
Screening Cc1ccc(C(C)NC(=O)CSc2ccc(S(=O)(=O)N3CCOCC3)cn2)cc1C (stereo not given) returned ClpP mod 25.1µM, TDP43 rescue inactive, aSyn yeast inh inactive, Abeta yeast res inactive and Mm-Cpn inhibitor inactive.
Screening Cc1cc(C)c2nc(NC(=O)c3ccc(S(=O)(=O)N4CCCC4)cc3)sc2c1 returned ClpP mod inactive, TDP43 rescue inactive, aSyn yeast inh inactive, Abeta yeast res inactive and FUS yeast rescue inactive.
`CCCCC[C@H](O)/C=C/C1C(=O)C=C[C@H]1C/C=C\CCCC(=O)OC` (stereo not given in full) gave ClpP mod inactive, TDP43 rescue 28µM, aSyn yeast inh inactive, Abeta yeast res inactive and FUS yeast rescue inactive.
Screening CCCCCCCCN1CN2Cc3cc(F)ccc3C2CS1(=O)=O (stereo not given) returned FUS yeast rescue inactive.
`CCN(CC)CCCNc1sc(S(=O)(=O)c2ccccc2)nc1S(=O)(=O)c1ccc(Cl)cc1` gave ClpP mod inactive, TDP43 rescue inactive, Abeta yeast res inactive and FUS yeast rescue inactive.
For CC1CCN(C(=O)c2ccccc2SCC(=O)NCC2CCCCC2)CC1 the results were ClpP mod 22µM, TDP43 rescue inactive, aSyn yeast inh inactive, Abeta yeast res inactive, Mm-Cpn inhibitor inactive and FUS yeast rescue inactive.
Screening O=C(NNc1nc2ccc(F)cc2s1)c1cccc(F)c1 returned ClpP mod inactive, TDP43 rescue 13µM, aSyn yeast inh inconclusive, Abeta yeast res inconclusive, Mm-Cpn inhibitor inactive and FUS yeast rescue inactive.
For COc1ccc(-c2noc(N3CCN(c4cccc(C)c4C)CC3)n2)cc1OC the results were ClpP mod inactive, TDP43 rescue inactive, Abeta yeast res inactive and FUS yeast rescue inactive.
COc1ccc(S(=O)(=O)c2cc(NS(=O)(=O)c3ccc(Cl)cc3)c(C)c(C)c2O)cc1 was read as ClpP mod inactive, TDP43 rescue inactive, Abeta yeast res inactive and FUS yeast rescue inactive.
`O=C(NC12CC3CC(CC(C3)C1)C2)c1ccc([N+](=O)[O-])o1` gave ClpP mod inactive, TDP43 rescue 20µM, aSyn yeast inh inactive, Abeta yeast res inactive, Mm-Cpn inhibitor inactive and FUS yeast rescue inactive.
Cc1cccc2sc(N(Cc3cccnc3)C(=O)COc3ccccc3)nc12 was read as ClpP mod inactive, TDP43 rescue 11µM, Abeta yeast res inactive and FUS yeast rescue inactive.
`CC(=O)Nc1ccc(NC(=O)c2ccc(-c3c(C)noc3C)c3ccoc23)cc1` gave ClpP mod inactive, TDP43 rescue inactive, aSyn yeast inh inactive, Abeta yeast res inactive and FUS yeast rescue inactive.
O=S1(=O)c2ccc(N3CC[C@H](O)C3)cc2O[C@H]2CCN1C2 was read as FUS yeast rescue inactive.
`COc1ccc([C@H]2CC(=O)C=C(c3ccc4c(c3)OCO4)C2)cc1` gave ClpP mod inactive, TDP43 rescue inconclusive, aSyn yeast inh inactive, Abeta yeast res inactive, Mm-Cpn inhibitor inactive and FUS yeast rescue inactive.
`CC1CCN(C(=S)c2ccc(N(C)C)cc2)CC1` gave TDP43 rescue inactive[1.82 µM], aSyn yeast inh inactive, Abeta yeast res 13µM, Mm-Cpn inhibitor inactive and FUS yeast rescue inactive.
Screening COc1ccc(-c2csc3ncnc(Nc4ccc(OC)cc4OC)c23)cc1 returned ClpP mod 40µM, TDP43 rescue inactive, Abeta yeast res inactive and FUS yeast rescue inactive.
